Measured values from PubChem BioAssay AID1159580 (chemical genetic matrix, 2015).
Hit rate of the full screen: of about 5,500 compounds, about 2,000 (36%) were called active. About 18% were inconclusive and are not listed. No stated cut-off is given here; in the data, active means normalized growth mostly below about 0.91 (no sharp cut-off); inconclusive means no clear call, values can overlap the other calls; inactive means mostly above about 0.92. The list shows a part of the results.

Assay: chemical genetic growth profiling, strain panel (AID 1159580);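 further: tested at 20 µM; growth read once vehicle control cultures reached saturation at 30 °C; 1 = growth at the plate median or of vehicle wells; lower values mean less growth of the strain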
Settings: S. cerevisiae deletion strains, growth OD

Measured: normalized growth

COc1ccc(-c2c(OC)c3c(OC)c4c(cc3oc2=O)OC(C)(C)C=C4)cc1
active: locus YOL006C, strain TOP1, active compounds read low 1.54 [resistant]
inactive: locus YBR021W, strain FUR4, active compounds read low 1.08 | locus YBR229C, strain ROT2, active compounds read low 1.03 | locus YCL029C, strain bik1, active compounds read low 0.974 | locus YDL035C, strain GPR1, active compounds read low 1.09 | locus YDL074C, strain BRE1, active compounds read low 1.18 | locus YDL101C, strain DUN1, active compounds read low 0.99 | locus YDL185W, strain tfp1, active compounds read low 0.988 | locus YDL192W, strain arf1, active compounds read low 1.08 | locus YDR101C, strain arx1, active compounds read low 1.07 | locus YDR162C, strain NBP2, active compounds read low 1.06 | locus YDR318W, strain mcm21, active compounds read low 1 | locus YDR388W, active compounds read low 0.983 | locus YDR502C, strain sam2, active compounds read low 1.05 | locus YEL061C, strain CIN8, active compounds read low 1.02 | locus YER110C, active compounds read low 0.973 | locus YER155C, strain BEM2, active compounds read low 1.01 | locus YER167W, strain BCK2, active compounds read low 1.01 | locus YGL078C, strain dbp3, active compounds read low 1.02 | locus YGL086W, strain mad1, active compounds read low 1.05 | locus YGL248W, strain PDE1, active compounds read low 1.07 | locus YGR135W, strain pre9, active compounds read low 1.02 | locus YGR252W, strain gcn5, active compounds read low 1.21 | locus YHR030C, strain SLT2, active compounds read low 1 | locus YHR079C, strain IRE1 (second series), active compounds read low 0.991 | locus YHR094C, strain hxt1, active compounds read low 1 | locus YHR129C, strain ARP1, active compounds read low 1.02 | locus YHR200W, strain rpn10, active compounds read low 1.04 | locus YIL066C, strain RNR3, active compounds read low 1.01 | locus YIL073C, strain SPO22, active compounds read low 1.12 | locus YIL125W, strain kgd1, active compounds read low 1.02 | locus YIR030C, strain dcg1, active compounds read low 1.01 | locus YJL095W, strain BCK1, active compounds read low 1.08 | locus YJL134W, strain LCB3, active compounds read low 0.991 | locus YJL168C, strain set2, active compounds read low 1 | locus YJL187C, strain SWE1 (second series), active compounds read low 1 | locus YJR075W, strain HOC1, active compounds read low 1 | locus YKL009W, strain mrt4, active compounds read low 1.03 | locus YKL068W, active compounds read low 1.03 | locus YKL085W, strain MDH1 (second series), active compounds read low 1.04 | locus YKL085W, strain MDH1, active compounds read low 1.04 | locus YKL190W, strain CNB1, active compounds read low 0.988 | locus YKR001C, strain vps1, active compounds read low 1.09 | locus YLR039C, strain RIC1, active compounds read low 1.22 | locus YLR058C, strain SHM2, active compounds read low 1.01 | locus YLR102C, strain apc9, active compounds read low 0.972 | locus YLR268W, strain sec22, active compounds read low 1.04 | locus YLR330W, strain CHS5, active compounds read low 1.03 | locus YLR342W, strain FKS1 (second series), active compounds read low 1.03 | locus YLR371W, strain rom2, active compounds read low 0.992 | locus YML016C, strain PPZ1, active compounds read low 1.01 | locus YML032C, strain rad52, active compounds read low 0.987 | locus YML124C, strain tub3, active compounds read low 1.03 | locus YMR078C, strain ctf18, active compounds read low 0.993 | locus YMR223W, strain ubp8, active compounds read low 1.02 | locus YMR307W, strain GAS1, active compounds read low 1.32 | locus YNL067W, strain RPL9B, active compounds read low 1 | locus YNL153C, strain GIM3, active compounds read low 1.01 | locus YNL233W, strain BNI4, active compounds read low 1.05 | locus YNL250W, strain rad50, active compounds read low 0.999 | locus YNL271C, strain bni1, active compounds read low 1.03 | locus YNL298W, strain CLA4, active compounds read low 1.03 | locus YNL307C, strain MCK1, active compounds read low 0.967 | locus YNR052C, strain pop2, active compounds read low 1.02 | locus YOL012C, strain htz1 1.03 | locus YOL147C, strain pex11, active compounds read low 0.997 | locus YOR061W, strain CKA2, active compounds read low 1.02 | locus YOR069W, strain VPS5, active compounds read low 0.993 | locus YOR136W, strain idh2, active compounds read low 1 | locus YOR144C, strain elg1, active compounds read low 1.03 | locus YOR184W, strain ser1, active compounds read low 1.11 | locus YOR316C, strain cot1, active compounds read low 0.975 | locus YPL055C, strain LGE1, active compounds read low 1.16 | locus YPR119W, strain clb2, active compounds read low 0.978 | locus YPR141C, strain kar3, active compounds read low 1.03 | locus YPR163C, strain tif3, active compounds read low 1 | locus YPR167C, strain met16, active compounds read low 1.01 | strain wtn01, active compounds read low 1.07
